From PubChem
This is a sample that favours compounds with a hit; in the whole collection about 3.1% have one here.
MITF act – increases MITF-driven TRPM1 promoter luciferase signal. SK-MEL-5 TRPM1-promoter luciferase, 24 h; % of positive control, neutral wells = 0. activation, % at 12.5 µM. 0.75% of 300,000 active;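 active = mean activation of at least 80% with every replicate also reaching 80%; inconclusive = mean reaches 80% but some replicate falls short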;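 also: 0% = neutral control wells and 100% = parthenolide positive control wells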
Rtt109 HAT inh – blocks Candida albicans Rtt109/Vps75 acetyltransferase activity. purified Rtt109/Vps75, ThioGlo CoA-SH fluorescence, 4 h. Q5AAJ8. inhibition, % at 34.9 µM. 0.16% of 330,000 active;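 active = inhibition of at least 50% in every replicate; inconclusive = best replicate reaches 50% inhibition but some replicates fall short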
Target sequence (Q5AAJ8 whole entry, looked up): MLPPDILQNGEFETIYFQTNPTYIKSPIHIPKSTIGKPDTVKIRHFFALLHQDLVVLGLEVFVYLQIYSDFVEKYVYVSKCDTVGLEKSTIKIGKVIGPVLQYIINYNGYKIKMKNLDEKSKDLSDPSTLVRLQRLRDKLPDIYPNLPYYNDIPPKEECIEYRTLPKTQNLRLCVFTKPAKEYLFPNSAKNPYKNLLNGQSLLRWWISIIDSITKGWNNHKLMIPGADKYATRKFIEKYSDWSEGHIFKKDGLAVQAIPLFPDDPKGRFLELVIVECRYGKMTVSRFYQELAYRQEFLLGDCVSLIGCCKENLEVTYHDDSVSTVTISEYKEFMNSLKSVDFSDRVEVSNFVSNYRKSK
Statin myotox sup – suppression of simvastatin myotoxicity; C2C12 myotubes + simvastatin, ATP luminescence, 48 h; scaled: DMSO 0, geranylgeraniol control 100; rescue of ATP level, % at 7.49 µM; 0.78% of 330,000 active; AID 602340;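 active = mean ATP rescue above about 67%, or every replicate alone reaching that limit, limit read from the data, passing the limit was not always enough; inconclusive = no clear call, values can overlap the other calls; inactive = mean under the limit and some replicate under it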;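 also: myotubes were challenged with 10 µM simvastatin during compound exposure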
esBAF inh – SWI/SNF esBAF complex inhibition; mouse ES cells, Bmi1-luciferase knock-in reporter, 24 h; 100% = twice the neutral-well signal; reporter increase, % at 12.5 µM; 2% of 350,000 active; AID 602393; in the data active = activation above about 40%; inconclusive = no clear call, values can overlap the other calls;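 also: 0% = median of the plate's neutral control wells and 100% = double that signal; a rise in the Bmi1 reporter signal indicates esBAF inhibition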
Wnt bcat act – Wnt/beta-catenin pathway activation | Wnt/beta-catenin reporter cell assay, activator, plate reader | 1.2% of 300,000 active | activation, % at 9.35 µM; in the data active = activation above about 30%, passing the limit was not always enough; inconclusive = no clear call, values can overlap the other calls;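 also: 0% = neutral control wells and 100% = positive control wells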
Numbers without * were called inactive; ? = inconclusive; / = no result given.

SMILES | MITF act | Rtt109 HAT inh | Statin myotox sup | esBAF inh | Wnt bcat act
O=C(NCCSc1ccccc1)c1ccc(Br)cc1 | 29.3 | 0.0 | / | / | -4.1
COc1ccccc1C(=O)Nc1ccc2c(c1)C(=O)N(C)C[C@H](OC)[C@@H](C)CN(C)[C@@H](C)CO2 | / | / | 3.2 | -3.2 | /
Cn1c(=O)c2c(O)c(Cc3ccccc3)c(=O)[nH]c2n(C)c1=O | 8.5 | 1.4 | 2.5 | 52.6* | 0.0
Cc1ccc(C(O)c2ncc(-c3ccc4ccccc4c3)[nH]2)cc1 (stereo not given) | / | / | -5.7 | 53.3* | -1.8
COc1ccc(-c2csc(Nc3ccc(C)cn3)n2)cc1OC | 54.7 | -9.8 | -25.7 | 60.6* | 29.2
CCOc1ccc2nc(NC(=O)NC3CCCCC3)sc2c1 | 74.2 | -2.2 | / | 34.2* | 3.9
C/C(=C\c1ccc(C(=O)O)cc1)c1ccc2c(c1)C(C)(C)CCC2(C)C | 8.3 | -7.4 | -75.9 | 45.6* | -8.7
CC(C)C#Cc1ccc2c(c1)O[C@@H](CN(C)C(=O)C1CCCCC1)[C@@H](C)CN([C@@H](C)CO)S2(=O)=O | / | / | 33.6 | 2.3 | /
Cc1ccc(-n2[nH]c(C)c(C=Nc3cc(C)ccn3)c2=O)cc1 | 2.0 | -1.6 | 89.0* | 6.3 | 4.7
COc1ccc(C(=O)N2CCN(C(=O)c3cc(OC)c(OC)c(OC)c3)CC2)cc1 | 16.3 | -10.7 | 107.8* | 0.3 | -0.5
C[C@H](CO)N1C[C@H](C)[C@H](CN(C)Cc2ccc(C(=O)O)cc2)Oc2ccc(NC(=O)Cc3ccccc3)cc2C1=O | / | / | -2.9 | 0.5 | /
CC(C)C(OC(=O)c1ccccc1)c1nccc2ccccc12 (stereo not given) | 57.7 | -2.4 | 8.3 | 71.7* | 0.2
Cc1ccc(C)c(N=Nc2nc3ccccc3n2C)c1 | 0.2 | / | -21.3 | 41.4* | /
Cc1ccc(NC(=O)CN(C)S(=O)(=O)c2cccs2)cc1C | 44.5 | 7.7 | -8.0 | 98.3* | 3.0
CCCN1C(=O)C(O)(CC(=O)c2cccc(OC)c2)c2ccccc21 (stereo not given) | 7.0 | 4.0 | / | / | /
Cc1cc(C(=O)Nc2nc3ccc(Cl)cc3s2)nn1C | / | / | / | / | 60.2*
Cc1cccc(-n2ncc3c(NCc4ccccn4)ncnc32)c1 | 69.0 | 4.9 | -46.6 | 53.4* | /
C[C@@H]1CN([C@@H](C)CO)S(=O)(=O)c2ccc(C#C[C@@H](C)O)cc2O[C@H]1CN(C)Cc1ccc(-c2ccccc2)cc1 | / | / | -42.2 | -5.6 | /
Cc1ccc(Nc2nc(-c3ccc(F)cc3)cs2)nc1 | / | 2.5 | -1.6 | 76.2* | 5.1
COc1ccc(-c2noc(Cc3ccc(Cl)cc3)n2)cc1OC | 13.5 | 5.0 | 20.6 | 10.8 | 3.1
CO[C@@H]1CN(C)C(=O)c2cc(NC(=O)C3CCCC3)ccc2OC[C@@H](C)N(Cc2nccs2)C[C@H]1C | / | / | -2.4 | 2.0 | /
Cc1ccccc1-c1nc2sc3c(c2c(=O)o1)CCC3 | 64.5 | -6.7 | / | 7.5 | 0.2
COCC(=O)Nc1ccc2c(c1)[C@H]1C[C@H](CC(=O)N(C)C)O[C@@H](CO)[C@H]1O2 | / | / | 1.9 | 2.9 | /
O=C(Nc1ccc(Cl)cc1)N[C@H]1CC[C@H](CCn2cc(C3(O)CCCC3)nn2)O[C@@H]1CO | / | / | -4.6 | 3.6 | /
COCC(=O)N(C)C[C@@H]1Oc2cc(-c3ccccc3F)ccc2S(=O)(=O)N([C@H](C)CO)C[C@@H]1C | / | / | -9.5 | 0.9 | /
SMILES | MITF act | Rtt109 HAT inh | Statin myotox sup | esBAF inh | Wnt bcat act
c1ccc(C2=NCCCO2)cc1 | / | / | -11.5 | -7.0 | -2.6
CO[C@@H]1CN(C)C(=O)c2cc(NS(=O)(=O)c3ccc(-c4ccccc4)cc3)ccc2OC[C@H](C)NC[C@@H]1C | / | / | -27.1 | 1.0 | /
O=C(c1nnsc1S(=O)(=O)c1ccc(Cl)cc1)N1CCOCC1 | -71.8 | -7.5 | / | / | -0.7
CCCN(C)C[C@H]1OCc2cnnn2CCCC(=O)N([C@@H](C)CO)C[C@H]1C | / | / | -4.3 | -1.1 | /
Cc1ccccc1C(=O)NCCSc1ccccc1 | 95.6* | -5.3 | -1.2 | 55.3* | /
CO[C@H]1CN(C)C(=O)c2ccc(NC(=O)C3CCCC3)cc2OC[C@H](C)N(C(C)=O)C[C@H]1C | / | / | -3.1 | 0.3 | /
Cc1cccc(NC(=O)C2CCCN2C(=O)OCC(C)C)c1C (stereo not given) | -6.6 | 6.9 | 91.4* | -4.2 | 1.4
CCC(O)(CC)C(=O)N(Nc1ccc(C)cc1)c1ccc(C)cc1 | / | 0.2 | 1.9 | 2.2 | -3.2
NC(=O)c1cc2c3ccccc3ccn2c1-c1ccccc1 | -22.4 | 3.3 | -6.5 | 49.5* | ?
C[C@@H]1CN([C@@H](C)CO)C(=O)Cc2cc(NC(=O)C3CCCCC3)ccc2O[C@H]1CN(C)Cc1ccc(C(=O)Nc2ccccc2N)cc1 | / | / | -0.2 | -25.9 | /
Cc1c(CC(=O)N[C@@H](C)C(=O)O)c(=O)oc2cc3c(cc12)CCC(C)(C)O3 | 5.1 | -0.6 | 7.5 | -2.1 | 2.4
O=C(NCC[C@@H]1CC[C@@H](NS(=O)(=O)c2ccccc2)[C@H](CO)O1)c1ccccc1F | / | / | 0.5 | 2.2 | /
COc1cccc(/C=C2\SC(=S)N(C(C)C(=O)NC3C=CS(=O)(=O)C3)C2=O)c1 (stereo not given) | -13.9 | 154.1* | 4.6 | -4.7 | -1.6
O=C(CSc1nccn1Cc1ccccc1)Nc1ccccc1 | 15.0 | -2.6 | 2.3 | 15.3 | 0.8
N/C(=N\NC(=O)Nc1ccc(Cl)cc1)c1ccccn1 | 49.3 | 0.1 | 3.4 | 47.4* | 25.7
Cc1noc(C)c1NC(=O)N(C)C[C@@H]1Oc2ncc(C3=CCCCC3)cc2C(=O)N([C@@H](C)CO)C[C@@H]1C | / | / | -12.2 | -3.3 | /
Cc1noc(C)c1NC(=O)Nc1ccc2c(c1)C(=O)N([C@H](C)CO)C[C@@H](C)[C@@H](CN(C)C(=O)Nc1ccc3c(c1)OCO3)OCCCC[C@@H](C)O2 | / | / | / | 3.8 | /
C[C@@H]1CN([C@H](C)CO)C(=O)CCCn2cc(nn2)CO[C@@H]1CN(C)Cc1ccc(C(F)(F)F)cc1 | / | / | -18.9 | 3.3 | /
O=C(OC(c1ccccc1)c1nccc2ccccc12)c1ccccc1 (stereo not given) | -32.1 | 7.9 | 5.9 | -37.9 | -10.8
COc1cc(/C=C(/C#N)C(=O)Nc2ccccc2)ccc1OCc1ccc(C(=O)O)cc1 | 9.9 | 8.4 | -0.9 | 13.1 | 12.3
Cc1ccc(C(=O)NC(=S)Nc2cccc3nsnc23)cc1 | 9.3 | -5.9 | -18.6 | 62.6* | /
Cc1c(OCc2ccccc2)c(=O)ccn1Cc1ccccc1 | 56.3 | -11.6 | 1.9 | 55.7* | /
CCOc1ccc(N2CC(NS(=O)(=O)c3cccs3)CC2=O)cc1 (stereo not given) | -1.8 | -4.6 | 5.5 | 7.5 | 2.0
Cc1cc(C(=O)Nc2ccc(Br)cn2)sc1C | / | -8.5 | -7.9 | 15.5 | 54.2*
C[C@@H]1CN([C@@H](C)CO)C(=O)c2cc(C#Cc3cccc(F)c3)cnc2O[C@H]1CN(C)C(=O)c1ccccc1F | / | / | 35.7 | 2.5 | /
Cc1cc(=O)[nH]c(SCC(=O)NC2CCCCCC2)n1 | -1.4 | 3.3 | 72.1* | / | -0.6
CCCC(=O)N(C)c1nnc(-c2ccc(OC)cc2)s1 | 57.3 | -1.2 | -3.0 | 36.0 | 33.7*
NNCCc1ccccc1 | 60.2 | 4.6 | -17.4 | 62.9* | 27.0
